Results on 23 molecules are retold here after PubChem BioAssay (EPA / NIEHS).

Assay [1] can be described thus: APR_HepG2_CellLoss_72hr: Apredica 72-hour HepG2 Assay for Cell Loss (AID 2282915). Particulars: high-content imaging. In outline:
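HepG2 cells were exposed for 72 hr to compounds at 0.39–200 uM (ten concentrations, duplicate) in 0.5% v/v final DMSO. Nuclei were stained with Hoechst 33342 after 3.7% formaldehyde fixation, imaged at 20x, and counted; fits bidirectional versus DMSO.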

Assay [2] is described as follows: APR_HepG2_P-H2AX_72hr: Apredica 72-hour HepG2 Assay for H2AX Phosphorylation (AID 2282916).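 Also: phospho-histone H2A.x immunostain intensity per cell marking DNA damage.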 Particulars: imaging, actives raise or lower the signal. In outline:
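HepG2 human liver cells were exposed for 72 hr to compounds at 0.39–200 uM (10 concentrations, duplicate per plate) in 0.5% v/v DMSO. Fixed, permeabilized cells were immunolabeled for phospho-histone H2A.x with Hoechst 33342 and imaged by HCS fluorescence; bidirectional fit versus DMSO.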

Assay [3] can be described thus: APR_HepG2_MitoMembPot_72hr: Apredica 72-hour HepG2 Assay for Mitochondrial Membrane Potential (AID 2282917). The note with it: imaging, actives raise or lower the signal. Put shortly: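 HepG2 cells exposed 72 h to compounds at 0.39–200 uM (0.5% v/v DMSO, duplicates); MitoTracker Red CMXRos 250 nM loaded 30 min before 3.7% formaldehyde fixation, imaged by HCS fluorescence. Bidirectional fit versus DMSO.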

A short description of assay [4]: APR_HepG2_MitoticArrest_72hr: Apredica 72-hour HepG2 Assay for Mitotic Arrest (AID 2282918). Particulars: high-content imaging, actives raise or lower the signal. In outline: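 Mitotic arrest in HepG2 is scored from phospho-histone H3 staining after 72 hr dosing across 0.39–200 uM, with DMSO at 0.5% v/v. Nuclei are identified by Hoechst 33342 and fluorescence intensity is quantified per cell.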

Assay [5] is described as follows: APR_HepG2_MicrotubuleCSK_72hr: Apredica 72-hour HepG2 Assay for Microtubule CSK Stabilty (AID 2282919). The note with it: HepG2 microtubule cytoskeleton, high-content imaging, actives raise or lower the signal. Put shortly: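 HepG2 human liver cells were dosed for 72 h at ten concentrations from 0.39 to 200 uM in duplicate (0.5% v/v DMSO final). Fixed, permeabilized cells were immunostained for alpha-tubulin (Cy5) with a Hoechst counterstain and imaged at 20x.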

A short description of assay [6]: APR_HepG2_P-H2AX_24hr: Apredica 24-hour HepG2 Assay for H2AX Phosphorylation (AID 2282920). Particulars: high-content imaging, actives raise or lower the signal. Put shortly: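 Signal comes from a FITC-labeled secondary detecting phospho-histone H2A.x in fixed HepG2 cells, quantified by automated imaging at 20x. Dosing ran 24 hr across 0.39–200 uM with 0.5% v/v DMSO.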

A short description of assay [7]: APR_HepG2_StressKinase_72hr: Apredica 72-hour HepG2 Assay for Stress Kinase (AID 2282921). The note with it: HepG2 stress kinase (phospho-c-Jun) imaging, actives raise or lower the signal. Put shortly: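 Cells were exposed for 72 h to ten concentrations (0.39–200 uM, duplicate) at 0.5% v/v DMSO final, then fixed with 3.7% formaldehyde, permeabilized and immunostained for phospho-c-Jun (Cy3 secondary) with Hoechst nuclear counterstain.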

The nature of assay [8]: APR_HepG2_StressKinase_24hr: Apredica 24-hour HepG2 Assay for Stress Kinase (AID 2282922). The note with it: HepG2 stress kinase (phospho-c-Jun) imaging, actives raise or lower the signal. In outline:
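HepG2 cells exposed 24 hr to compound at 0.39–200 uM (10 concentrations, duplicate), 0.5% v/v DMSO final. Fixed in 3.7% formaldehyde, permeabilized with Triton X-100, immunolabeled for phospho-c-Jun with Hoechst 33342; HCS fluorescence imaging, bidirectional fit versus DMSO.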

Assay [9] in a line: APR_HepG2_p53Act_72hr: Apredica 72-hour HepG2 Assay for p53 Activation (AID 2282923).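 Also: average cellular p53 protein immunofluorescence intensity in HepG2 cells.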 Particulars: high-content imaging, actives raise or lower the signal. In outline: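 Cells were dosed for 72 hr with compounds at 0.39–200 uM in duplicate (final DMSO 0.5% v/v), then fixed in 3.7% formaldehyde, permeabilized with Triton X-100 and immunostained for p53 (Cy5) with Hoechst 33342 nuclear counterstain.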

Assay [10] in a line: APR_HepG2_MitoMass_72hr: Apredica 72-hour HepG2 Assay for Mitochondrial Mass (AID 2282924).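 Also: MitoTracker Red CMXRos stain intensity per cell imaged as mitochondrial mass.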 Particulars: high-content imaging, actives raise or lower the signal. In outline:
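HepG2 cells were exposed for 72 hr to compounds at 0.39–200 uM (ten concentrations, duplicate, 0.5% v/v DMSO final). Live cells were stained with 250 nM MitoTracker Red CMXRos for 30 min, then fixed in 3.7% formaldehyde and imaged by HCS fluorescence.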

Calls of active or inactive are those of the source. The calls were made as follows: active = hit-call score of the fitted dose curve at least 0.9, where 1 is the maximum; inactive = score below 0.9.

Take `Nc1ccc2ccccc2c1`: the molecule was classed as inactive in [1], in assay [2], in [3], in [4], in [5] and in assay [6]. Further, the molecule was called inactive in assay [7], in assay [8] and in [9]. For the same molecule, the AC50 in [10] is 69.8 µM (active).

`CN(C)C(=O)Cl`: the outcome in assay [1], in assay [2], in assay [3], in [4], in assay [5] and in assay [6] was inactive. Moreover, the result in assay [7], in [8] and in assay [10] was inactive.

With `c1ccc2c(c1)Nc1ccccc1S2`, the AC50 in assay [1] was 47 µM (active); in [3] it was 123 µM (active). Further, the outcome in assay [2], in [4], in [5], in assay [6], in [7] and in [8] was inactive. Further, the call in [9] and in assay [10] was inactive.

Turning to `O=C(O)C1C(C(=O)O)C2(Cl)C(Cl)=C(Cl)C1(Cl)C2(Cl)Cl` (stereo not given), the call in [1], in assay [2], in [6], in [7], in assay [8] and in assay [9] was inactive.

As to `CC(C)(C)c1ccc(O)cc1`, the outcome in [1], in assay [2], in [3], in assay [4], in assay [6] and in assay [7] was inactive. The call in assay [8], in assay [9] and in assay [10] was inactive.

For the molecule `Cc1ccc([N+](=O)[O-])cc1C`, the result in assay [1], in assay [2], in assay [3], in assay [4], in [5] and in assay [6] was inactive. The call in [7], in assay [8] and in [10] was inactive.

With `CC(Cc1ccc(OCC(=O)O)cc1)NCC(O)c1csc(C(F)(F)F)n1` (stereo not given), the call in assay [1], in assay [2], in assay [3], in assay [4], in assay [5] and in assay [6] was inactive. Further, the call in assay [7], in assay [8], in [9] and in assay [10] was inactive.

For the molecule `ClC(Cl)c1ccccc1`, the molecule was classed as inactive in assay [1], in [2], in [3], in [4], in assay [5] and in [6]. Also, the outcome in assay [7], in assay [8] and in assay [10] was inactive.

With `CCNc1nc(Cl)nc(NC(C)(C)C)n1`, the molecule was called inactive in assay [1], in assay [2], in assay [3], in assay [4], in assay [5] and in [6]. For the same molecule, the molecule was called inactive in [7], in assay [8] and in [10].

For `c1cc2c3c(cccc3c1)CC2`, the result in assay [1], in assay [2], in assay [6], in [7], in assay [8] and in [9] was inactive.

`Cc1ccc(O)cc1C`: the result in assay [1], in [2], in assay [3], in [4], in [6] and in assay [7] was inactive. Besides, the call in assay [8], in assay [9] and in assay [10] was inactive.

For the molecule `O=C(O)C(Cl)Cl`, the molecule was called inactive in [1], in assay [2], in assay [3], in assay [4], in assay [5] and in assay [6]. The outcome in assay [7], in assay [8] and in [10] was inactive.

For `CCCCCCCc1ccc(O)cc1`, the call in [1], in assay [2], in assay [3], in assay [4], in assay [5] and in [6] was inactive. Moreover, the result in assay [7], in [8] and in assay [10] was inactive.

`O=[N+]([O-])c1ccc(Cl)c(Cl)c1`: the outcome in [1], in [2], in assay [3], in assay [4], in assay [5] and in assay [6] was inactive. The molecule was called inactive in assay [7], in assay [8] and in [10].

In the case of `CCOP(=S)(Oc1ccc([N+](=O)[O-])cc1)c1ccccc1` (stereo not given), the AC50 in assay [1] is 27.7 µM (active). The outcome in [2], in assay [3], in assay [4], in assay [5], in assay [6] and in assay [7] was inactive. The molecule was called inactive in assay [8] and in [10].

As for `CC(Cl)(Cl)C(=O)O`, the molecule was called inactive in [1], in assay [2], in assay [3], in [4], in [5] and in [6]. The call in assay [7], in [8] and in [10] was inactive.

On to `CCCCc1ccccc1`, for which the molecule was classed as inactive in assay [1], in assay [2], in [3], in assay [4], in assay [5] and in [6]. The call in [7], in assay [8] and in assay [10] was inactive.

Consider `CCCCN(CCCC)SN(C)C(=O)Oc1cccc2c1OC(C)(C)C2`, for which the AC50 is 56.8 µM (active) in assay [1]; 59.9 µM (active) in [2]; 54.1 µM (active) in [4]; 97.1 µM (active) in assay [5]; 66.8 µM (active) in assay [6]. The call in assay [3], in assay [7], in assay [8] and in assay [10] was inactive.

Regarding `COCCOCCO`, the molecule was classed as inactive in assay [1], in [2], in assay [3], in [4], in assay [5] and in assay [6]. Also, the outcome in assay [7], in assay [8] and in assay [10] was inactive.

In the case of `Nc1cc2c3c(c1)C(c1ccccc1)=N[C@@H](NC(=O)c1cccnc1)C(=O)N3CC2`, the molecule was called inactive in [1], in assay [2], in [3], in assay [4], in assay [5] and in [6]. In addition, the molecule was called inactive in assay [7], in assay [8] and in [10].

For `CCOP(=S)(OCC)SCSCC`, the result in assay [1], in [2], in assay [3], in assay [4], in [5] and in assay [7] was inactive. For the same molecule, the molecule was classed as inactive in assay [8] and in assay [10]. Further, the AC50 in assay [6] was 107 µM (active).

Regarding `CCN(CC)c1ccccc1`, the call in assay [1], in assay [2], in [3], in [4], in assay [5] and in assay [6] was inactive. Moreover, the call in [7], in assay [8], in assay [9] and in assay [10] was inactive.

For the molecule `CSC(C)(C)C=NO`, the molecule was called inactive in [1], in assay [2], in assay [3], in assay [4], in assay [5] and in assay [6]. Further, the result in assay [7], in [8] and in [10] was inactive.
